High-throughput results from PubChem BioAssay.
Compounds with a hit are over-represented: about 0.63% of the library has one in this group of screens.
Platelet DG rel – platelet dense granule release activity. human platelet-rich plasma, SFLLRN dense granule ATP release, luminescence. inhibition, %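 (compounds screened at 7.5 µM in platelet-rich plasma)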. 0.22% of 300,000 active;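 active means mean replicate score, as percent of positive control, at or above 50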
NTR1 ag – activates human neurotensin receptor 1. NTR1-U2OS beta-arrestin-GFP spot imaging, agonist mode. activation, % at 20 µM. 0.17% of 330,000 active;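 active means activation at or above 40% of the spot to cytoplasm intensity ratio, with at least 20 cells analyzed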;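 further: 0% = DMSO without peptide and 100% = 100 nM NTR1 peptide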
Target sequence (P30989 whole entry, looked up): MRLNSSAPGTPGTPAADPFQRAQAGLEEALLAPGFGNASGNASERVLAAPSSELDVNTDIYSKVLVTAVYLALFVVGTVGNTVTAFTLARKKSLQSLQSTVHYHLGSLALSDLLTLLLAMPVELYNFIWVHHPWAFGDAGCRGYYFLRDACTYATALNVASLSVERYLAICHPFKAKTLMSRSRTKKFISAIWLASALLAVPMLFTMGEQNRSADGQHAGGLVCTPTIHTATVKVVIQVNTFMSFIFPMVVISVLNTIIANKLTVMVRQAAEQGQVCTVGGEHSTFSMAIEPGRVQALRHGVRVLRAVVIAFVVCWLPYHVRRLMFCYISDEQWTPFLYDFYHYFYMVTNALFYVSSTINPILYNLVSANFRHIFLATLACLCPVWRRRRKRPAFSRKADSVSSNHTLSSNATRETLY
HIF activator – HIF pathway transcriptional activation; U2OS HRE-luciferase reporter, luminescence; normalized: DMSO 0%, desferrioxamine 100%; 0.32% of 300,000 active; activation, % at 7.5 µM (by protocol);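 active means mean activation of at least 10% of the iron chelator positive control signal, with at least half of replicates also reaching 10%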
* = called active by the depositor; / = no result given.

SMILES	Platelet DG rel	NTR1 ag	HIF activator
CCOC(=O)c1cnn(-c2ccccc2)c1NC(=O)c1ccccc1	16	1	0
CC(=O)N1CCC(C(=O)NC2CC(C)(C)Cc3c2cnn3-c2ccc(F)cc2)CC1 (stereo not given)	5	2	-1
CCN1C(=O)[C@H]2[C@@H](c3ccc(-c4ccc(OC)cc4)c(OC)c3)N[C@@](C)(C(=O)OC)[C@H]2C1=O	2	0	0
Cc1ccn(CC(=O)NC2CCCN(Cc3ccc(CC(C)C)cc3)C2)n1 (stereo not given)	-3	0	0
COc1cccc(NC(=O)COc2ccc(Br)c(C)c2)c1	-2	2	2
CCN(CC)S(=O)(=O)c1cccc(C(=O)N/N=C(\C)c2ccc(O)cc2O)c1	7	3	13*
Cc1ccc(-c2nc(N/N=C/c3ccncc3)c3ccccc3n2)cc1	109*	5	/
COc1ccc(C(=O)c2ccsc2N)cc1	1	-1	0
Cc1nnsc1SC(C)C(=O)O (stereo not given)	2	3	0
Oc1ccc2ccccc2c1/C=N/Nc1nnc(-c2ncc[nH]2)c2ccccc12	1	15	82*
CC(C)(C)n1nc(-c2ccc(F)cc2)c2c(N)ncnc21	-9	0	0
COC(=O)c1sc(NC(=O)c2c(C)noc2C)nc1C	53*	0	1
CC(C)c1ccc(-c2cc(C(=O)NN3CCN(C)CC3)c3ccccc3n2)cc1	54*	0	1
CC1=NC(C#N)=C(C#N)NC(C)(C)C1	12	-1	28*
Cc1cc(S(=O)(=O)NCc2ccccc2)ccc1OCC(=O)N1CCOCC1	-3	1	0
COc1cccc(C(=O)SC2=NCCS2)c1	-7	-1	327*
CCc1ccc(C(=O)NNC(=O)CN2C(=O)NC3(CCCC3)C2=O)cc1	/	-2	/
COc1cc(C(=O)NCCN2CCOCC2)cc(OC)c1OC	5	0	0
COc1ccc(OC)c(-c2csc(NC(=O)C3COc4ccccc4O3)n2)c1 (stereo not given)	1	9	0
CCOCCCNC(=S)Nc1cc(C)cc(C)c1	4	-1	143*
Cc1ccc(C(=O)COC(=O)C2CC(=O)N(c3nc(-c4ccccc4)cs3)C2)cc1C (stereo not given)	6	4	0
CC(C)Oc1cccc(C(=O)Nc2ccc(NC(=O)c3ccco3)cc2)c1	-1	2	0
CCCCC(=O)NC(c1ccco1)c1cc(Cl)c2cccnc2c1O (stereo not given)	-3	1	0
CN1CCN(C(=O)CCN2C(=O)/C(=C/c3ccccc3Cl)SC2=S)CC1	-3	2	0
COC(=O)c1cn(C)c2ccc(S(=O)(=O)N3CCCCC3)cc2c1=O	0	/	90*
SMILES	Platelet DG rel	NTR1 ag	HIF activator
Cc1cc(C)nc(N/N=C/c2ccccc2OCc2ccc(Br)cc2)n1	-6	4	2
O=c1oc2ccccc2cc1-c1nc2c(s1)CCCC2	4	2	-1
Nc1nonc1-n1nnc(C(=O)N/N=C/c2ccc(O)cc2)c1CN1CCCCCC1	9	1	0
CC(C)C(=O)NC(c1ccccc1)c1cc([N+](=O)[O-])c2cccnc2c1O (stereo not given)	3	1	2
N#Cc1ccccc1COC(=O)CCC(=O)c1cccs1	/	-1	/
CCOC(=O)C(O)(CCC(O)(C(=O)OCC)C(=O)OCC)C(=O)OCC	-12	1	0
O=C(CCNC(=O)c1ccc(Cl)cc1)NCc1ccccc1Cl	/	0	/
CN(C)c1ccc(/C=N/NC(=O)c2ccnn2C)cc1	73*	0	1
CCOC(=O)c1cc2sccc2n1CC(=O)Nc1ccc(OC)c(OC)c1	0	0	0
Oc1ccccc1N=Nc1ccccc1O	-1	/	202*
CCCCC(=O)NC(c1ccccc1Cl)c1ccc2cccnc2c1O (stereo not given)	-4	0	128*
CCOc1ccc(C(=O)/C=C/c2cn(CN3CCN(C)CC3)c3ccccc23)cc1	/	49*	/
O=C(O)CSCC(=O)Nc1ccc(C2CCCCC2)cc1	4	0	-4
Cc1cccc(C)c1OCC(=O)Nn1c(C)nc2ccccc2c1=O	0	0	-1
COC(=O)Nc1ccc(=O)n(Cc2c(Cl)cccc2Cl)c1	3	1	175*
Cc1ccc(Nc2c(-c3ccccn3)nc3cc(C)ccn23)cc1	5	12	91*
COC(=O)c1sccc1NC(=S)N1CCN(c2ccccc2F)CC1	-20	2	0
C=C(C)CNC(=O)c1ccc2nc(Cc3ccc(OC)cc3)oc2c1	8	-1	11*
C#CCOC(=O)Nc1cccn(Cc2c(Cl)cccc2Cl)c1=O	-2	4	2
Clc1ccc(/C=C/c2nc3ccccc3[nH]2)c(Cl)c1	60*	0	-5
C=CCn1c(SCC(=O)Nc2nnc(C)s2)nnc1C1CC1	-6	0	0
O=C(Nc1ccc(Br)cc1)c1cccc(-n2cnnn2)c1	-2	2	0
O=C(Cc1ccc(-n2c(=O)c3ccccc3n(Cc3cccc([N+](=O)[O-])c3)c2=O)cc1)NCC1CCCO1 (stereo not given)	4	1	0
CCn1c(NCc2ccc(N(C)C)cc2)nc2ccccc21	1	-1	1
CCCn1c(N2CCN(C)CC2)nc2c1c(=O)[nH]c(=O)n2C	0	0	-10
SMILES	Platelet DG rel	NTR1 ag	HIF activator
O=C(NCCSc1c[nH]c2ccccc12)c1c(F)cccc1F	74*	-2	0
CCCn1c(SCC(=O)N2CCc3ccccc3C2)nc2c1c(=O)n(C)c(=O)n2C	-6	4	735*
Cc1cc(C)nc(N/N=C/c2cc(Br)ccc2O)n1	8	5	34*
COc1ccc(C2c3c(-c4cc(Cl)c(C)cc4O)n[nH]c3C(=O)N2Cc2cccnc2)cc1OC (stereo not given)	72*	5	0
CCSc1nc(=S)n(-c2ccccc2)c(C)c1C(C)=O	-1	0	0
Cc1nn(-c2ccccc2)c(Cl)c1/C=N/NC(=O)c1ccn[nH]1	2	0	1
CC1CCN(Cc2c(C(=O)N/N=C/c3ccccc3O)nnn2-c2nonc2N)CC1	10	-1	31*
COc1ccc(NC(=O)CSc2nc3sc(C)cc3c(=O)n2C)c(OC)c1	-5	-1	1
Cc1ccc(NC(=S)N(Cc2cccs2)Cc2cc3cccc(C)c3[nH]c2=O)cc1	-2	3	889*
Cc1nn(-c2ccccc2Cl)c(Cl)c1/C=C(\C#N)C(N)=O	-7	10	1
COc1cccc(/C=N/Nc2nn3cnnc3c3ccccc23)c1O	-10	7	2
Cc1ccc(-c2cnn(-c3ccccc3)c2N)cc1	52*	0	1
COCCSc1ccccc1C(=O)N1CCN(c2ccccc2OC)CC1	0	0	-1
COC(=O)c1sc(NC(=O)c2ccco2)nc1C	3	0	0
CCCCc1c(C)nc(N)[nH]c1=O	-3	-1	20*
CCc1ccc(S(=O)(=O)Nc2c(NC3CCCCC3)c3ccccc3oc2=O)cc1	4	3	0
O=C(N/N=C/c1cc(Br)c(O)c(Br)c1O)c1ccc2c(c1)OCCO2	5	-2	2
O=C(N/N=C/c1ccc2c(c1)OCO2)c1ccc2c(c1)OCCO2	9	0	2
